Results taken from PubChem BioAssay AID588398 (Broad Institute, 2011).
Hit rate of the full screen: of about 1,200 compounds, about 110 (9.2%) were called active. Not shown: some 8% with an inconclusive outcome. Only a sample is shown. Entries with a potency or affinity are not part of this list. A number with no mark means an inactive call.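 The calls were made as follows: active = pathway reporter half-maximal dose under half the control reporter's, or control reporter unaffected while pathway reporter is inhibited; inconclusive = either signal flat at 30 to 70% inhibition or poorly fitted; inactive = the rest.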

experiment: TES1-eGFP NF-kB reporter inhibition versus Tet-On dsRED, dose response, selectivity assay for LMP1 NF-kB inhibitor project, imaging, HEK293T, dual-color eGFP/dsRED, cherry-picks (AID 588398); conditions: 48 h; HEK293T Tet-On dsRED counter-screen channel, at 19.5 µM (top of the series); activity change, negative = inhibition: at the top concentration;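 also: 0% = median of neutral control wells and -100% = median of MG132 positive control wells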

Compound | activity change, negative = inhibition | outcome
O=C(c1ccc(C#CC2(O)CCCCC2)cc1)N1CCN(C(c2ccccc2)c2ccccc2)CC1 | -14.9% | –
COc1ccc(C(c2c(C)n(C)n(-c3ccccc3)c2=O)c2c(C)n(C)n(-c3ccccc3)c2=O)c(OC)c1OC | 6.3% | –
Cc1ccccc1C(=O)NC(=S)Nc1ccc(N2CCN(C(=O)c3ccccc3)CC2)cc1 | 3.02% | –
COc1cccc(/C=N\NC(=O)c2ccc(C)nc2)c1 | 1.79% | –
O=C(N/N=C/c1c(O)ccc2ccccc12)c1cccnc1 | -94.7% | –
CC(CN1CCCCC1)OC(=O)c1ccc2c(c1)OCO2 (centres undefined) | -1.2% | –
N=C1S/C(=C\c2ccccc2)C(=O)N1c1ccc(F)cc1 | 5.19% | –
CN(C)S(=O)(=O)c1cccc(NC(=O)c2n[nH]c(=O)c3ccccc23)c1 | 7.35% | –
Cc1ccc(-c2cc(C(=O)N/N=C/C=C/c3ccco3)c3ccccc3n2)cc1C | 79.6% | –
Cc1c(NC(=O)c2cc(-c3cccs3)nc3ccccc23)c(=O)n(-c2ccccc2)n1C | 26.4% | –
CCOc1ccc(-c2cc(C(=O)N/N=C/c3ccc(O)cc3)c3ccccc3n2)cc1 | 112% | –
O=[N+]([O-])c1cccc(-c2ccc(/C=N/Nc3nc(N4CCCCC4)nc(N4CCCCC4)n3)o2)c1 | 41.5% | –
O=C(COC(=O)c1ccc(S(=O)(=O)NCc2ccco2)cc1)Nc1ccc(Cl)cn1 | 12.5% | –
CCOC(=O)/C=C(\C)Sc1cc(=O)oc2ccccc12 | -97.8% | –
COc1ccc([C@H]2N[C@]3(CCCN(Cc4ccco4)C3=O)[C@H]3C(=O)N(Cc4ccccc4)C(=O)[C@@H]23)cc1 | 0.261% | –
Cc1ccc(NC(=O)NNS(=O)(=O)c2ccc(Br)cc2)cc1 | -10.6% | –
CCN(Cc1ccncc1)C(=O)CCc1ccccc1 | 29.2% | –
Cc1c(/C(O)=C2/C(=O)C(=O)N(CCN3CCOCC3)C2c2ccccn2)cnn1-c1ccccc1 (centres undefined) | 0.373% | –
COC(=O)CCCC[C@@H]1SC[C@@H](NC(=O)OC)[C@@H]1NC(=O)OC | 19.4% | –
CN=C1S/C(=C\c2ccc(O)c(Br)c2)C(=O)N1C | 7.27% | –
C#CCN(C[C@@H]1[C@@H](OC(=O)NCC2CCCCC2)[C@@H](OC(=O)NCC2CCCCC2)Cn2c(=O)ccc(=O)n21)S(=O)(=O)c1ccc(C)cc1 | -99.9% | –
O=C(NOCc1ccccc1)c1ccc(Cl)cc1Cl | -18% | –
S=C(NCC1CCCCC1)Nc1ccc(Oc2ccccc2)cc1 | 14.5% | –
CCN(CC(=O)NCc1ccc(F)cc1)CC(=O)Nc1cc(S(=O)(=O)N(C)C)ccc1C | -15.9% | –
COc1ccc(C(=O)CN(CCC(=O)O)S(=O)(=O)c2ccc([N+](=O)[O-])cc2)cc1 | 1.46% | –
O=C(Nc1ccc(N2CCOCC2)cc1)c1cn2ccccc2n1 | -2.87% | –

Compound | activity change, negative = inhibition | outcome
Cc1sc2ncnc(N3CCC(C(=O)Nc4ccccc4C(C)(C)C)CC3)c2c1C | -6.18% | –
C=CCn1c(O)c(N=NC(=S)Nc2ccccc2C)c2cc(S(=O)(=O)N3CCOCC3)ccc21 | 43.7% | –
Cc1cccc(NC(=S)N=Nc2c(O)n(C)c3ccc(S(=O)(=O)N4CCOCC4)cc23)c1 | 20.2% | –
CN1C(=O)C(CC(=O)NC2CCCCC2)SC1=Nc1ccccc1 (centres undefined) | -4.39% | –
COc1ccc(-c2ccc3c(c2)S(=O)(=O)c2cccc(C(=O)NCc4cc(C)oc4C(F)(F)F)c2C3=O)cc1OC | 6.54% | –
Cc1ccc(C(=O)Nc2cccc(C(F)(F)F)c2)cc1NC(=O)c1ccno1 | – | inactive
CCOc1ccc(/C=N/Nc2cc(N3CCOCC3)ncn2)c(O)c1 | -12.3% | –
COc1cccc(C(=O)Nc2nc3ccccc3[nH]2)c1 | 31.9% | –
Cn1cccc1CC(=O)NNC(=S)Nc1ccccc1Cl | -1.27% | –
COC(=O)C1=C(C)N(CCCC(=O)O)C(=O)NC1c1cccc(Cl)c1Cl (centres undefined) | -6.66% | –
COc1cc2cc(C(=O)N3CCN(c4ccccc4OC)CC3)[nH]c2cc1OC | 0.636% | –
CCN(C(=O)c1cccc(NC(=O)c2ccccc2)c1)C1CCCCC1 | 56.7% | –
O=C(Nc1cccc(C(=O)O)c1)Nc1ccccc1Cl | 25.4% | –
N=c1c(-c2nc3ccccc3[nH]2)cc(C(=O)c2cccs2)nn1-c1ccccc1 | 18.5% | –
CCCCCC(=O)N1CCN(c2ccc(C(C)=O)cc2F)CC1 | 12.2% | –
Cc1ccc(-c2csc(=Nc3cccnc3)n2CCCn2ccnc2)cc1C | -85.9% | –
COc1cc(/C=C(\C#N)c2ccccn2)ccc1OCc1ccccc1Cl | 9.75% | –
Cc1cc(/C=C2\Cc3ccccc3C2=O)c(C)n1-c1ccccc1 | 30.7% | –
CCCCNC(=S)Nc1ccc([N+](=O)[O-])cc1 | -9.38% | –
CC(=O)NC(CCS(C)(=O)=O)C(=O)Nc1ccc(Cl)c(Cl)c1 (centres undefined) | -4.89% | –
C=C1C(=O)C2=CC1CCC(=O)C1(C)CCC(OC(C)=O)C(C)(C)C1CC2O (centres undefined) | -98.8% | –
O=C(NCC1CCOCC1)c1ccc(OC2CCN(Cc3ccccn3)CC2)cc1 | 14.1% | –
CCc1ccc(/C=N/NC(=O)c2ccccn2)cc1 | -0.532% | –
Cc1ccsc1-c1nc(CSCC(=O)N2CCN(c3ccccc3)CC2)c(C)o1 | 44.4% | –
CCCSc1nc2cc(S(=O)(=O)N3CCOCC3)ccc2n1CC | 19.4% | –
CC(C)OCCCNC(=O)C1CCC(CNS(=O)(=O)c2ccccc2)CC1 (centres undefined) | -9.46% | –

Compound | activity change, negative = inhibition | outcome
NC1=NC(=O)NC1(c1ccccc1)c1ccccc1 | 2.06% | –
Cc1cc(=S)[nH]c2ccccc12 | 3.44% | –
CCOCCCn1c(=S)[nH]c2ncccc2c1=O | -10.1% | –
C=CCn1c(O)c(N=NC(=S)Nc2cccc(C)c2)c2ccccc21 | 18.7% | –
Cn1nc(-c2ccc(N3CCOCC3)c(NS(=O)(=O)c3ccccc3)c2)c2ccccc2c1=O | 24.4% | –
CCN(CC)S(=O)(=O)c1ccc(N/N=C/c2ccc(O)cc2O)nc1 | -89.9% | –
CCN(CC)c1ccc(/C=N/NC(=O)c2ccc3nc[nH]c3c2)c(O)c1 | -65.3% | –
C(=N\Nc1nc2ccccc2[nH]1)/c1cccc2nccnc12 | 30.3% | –
COc1cccc(/C=N/Nc2nc3ccccc3[nH]2)c1O | -89.9% | –
Cc1ccc(/C=C/c2nc3ccccc3c(=O)[nH]2)cc1 | -9.47% | –
CCN(CC)c1ccc(NC(=O)c2cccc(F)c2)c(C)c1 | 163% | –
Cc1cc(C)cc(C(=O)NCCC(=O)NCc2cc(=O)n(C)c(=O)n2C)c1 | 15.2% | –
O=C(CSc1nnc(-c2cccc(S(=O)(=O)N3CCOCC3)c2)n1C1CCCCCC1)NCc1ccccc1 | 20.6% | –
CN(C)CC(C)(C)CNS(=O)(=O)c1ccc(OC(F)(F)F)cc1 | 13.2% | –
COc1ccc2[nH]c3c(=O)n(CCCCC(=O)N4CCC(C(N)=O)CC4)c(=S)[nH]c3c2c1 | 21.2% | –
COc1ccc2cc(C(N)=O)/c(=N\NC(=O)c3ccccc3)oc2c1 | -14.7% | –
CN(C)/C=C/C(=O)c1ccc2noc(-c3ccccc3)c2c1 | -15.5% | –
N#Cc1c(NC(=O)CCCC(=O)O)sc2c1CCCCC2 | 9.82% | –
CC(C)[C@H](N[C@@H](C)c1ccccc1)c1c(O)ccc2ccccc12 | -4.13% | –
CC(=O)c1c(C)[nH]c(C(=O)Nc2ccc(C)cn2)c1C | 39.2% | –
COc1ccc(Nc2oc(COc3ccccc3OC)nc2C#N)cc1 | 20.2% | –
COc1cc2nc(NC(=O)c3ccco3)sc(=O)c2cc1OC | -12.1% | –
CCOC(=O)C1=C(C)N(C)C(=O)NC1c1ccccc1OC (centres undefined) | 14.8% | –
O=C(Nc1cc(S(=O)(=O)N2CCOCC2)ccc1Cl)c1ccncc1 | 8.81% | –
O=C1C2CCCN2c2ccc(S(=O)(=O)N3CCOCC3)cc2N1Cc1ccccc1F (centres undefined) | -10.2% | –
CCn1nc(C(=O)Nc2nc(-c3ccccn3)cs2)c2ccccc2c1=O | 13.2% | –

Compound | activity change, negative = inhibition | outcome
COc1ccc(C2CC(C(F)(F)F)n3ncc(C(=O)NCc4cccnc4)c3N2)cc1OC (centres undefined) | 3.54% | –
C=CCN=C1NN=C(c2cc(C)n(CCOC)c2C)CS1 | 5.31% | –
Cc1cccc(C)c1NC(=O)CN(C)CC(=O)Nc1ccccc1Oc1ccccc1 | 13.9% | –
Cc1sc2nc(SCC(=O)OC(C)C)n(C)c(=O)c2c1C | 25.6% | –
O=C(c1ccc(Cl)cc1)N1CCN(CCOc2ccccc2)CC1 | 8.86% | –
Cc1cccc(Cn2cc(SCC(=O)Nc3nccs3)c3ccccc32)c1 | 20.8% | –
O=C(CSc1nc2ccccc2c(=O)n1CCCN1CCOCC1)Nc1ccc(Br)cc1 | 0.76% | –
O=C(Cn1cc(CNC(=O)C2CCCCC2)nn1)Nc1cc(C(F)(F)F)ccc1Cl | -3.45% | –
COc1ccc(NC(=O)c2cc3ccccc3oc2=O)cc1 | 2.5% | –
COc1ccc(C(=O)Nc2cccc(C(=O)N/N=C/c3ccc(OC)cc3OC)c2)cc1 | 11.3% | –
COc1cc(NC(=S)N2CCN(CCO)CC2)cc(OC)c1 | -3.32% | –
CCCc1nc(SCC(=O)NCc2ccco2)c2c(=O)n(C)c(=O)n(C)c2n1 | -8.24% | –
Oc1c(N=NC(=S)Nc2ccccc2F)c2ccccc2n1Cc1ccccc1F | 78.1% | –
O=C1C=Cc2cccc3ccc(O)c1c23 | -25.7% | –
COc1ccc(OC)c(CCNC(=O)CCn2nc(C)c3c(C)n(-c4ccccc4)nc3c2=O)c1 | 33% | –
Cc1ccc(C2=C/C(=C\c3cccnc3)C(=O)O2)cc1 | -0.215% | –
CC1S/C(=C(\C#N)C(=O)NCc2ccco2)N(Cc2ccco2)C1=O (centres undefined) | 11.3% | –
CCc1ccc(/C=C2\SC(=S)N(CCCC(=O)NC3=NCCS3)C2=O)cc1 | 3.24% | –
O=C(CCCN1C(=O)/C(=C/c2ccccc2Cl)SC1=S)NNC(=O)c1ccccc1Cl | 7.28% | –
O=C(O)CN1C(=O)/C(=C\c2ccccc2OCc2ccc(Cl)cc2Cl)SC1=S | 21% | –
COc1cc(/C=C2/SC(=S)N(Cc3ccccc3)C2=O)ccc1OCC(=O)O | 3.87% | –
CCCC(C)NC(C)C(=O)NC1CCCC1 (centres undefined) | -5.26% | –
COc1ccc(C(=O)Nn2c(SCC(=O)NCc3ccco3)nc3ccccc3c2=O)cc1 | 11.7% | –
O=C(Nc1ccc(Br)cc1)C1CC(O)CN1C(=O)OCc1ccccc1 (centres undefined) | -3.55% | –
CCOc1ccc(NC(=O)CCc2nnc3ccc(N4CCC5(CC4)OCCO5)nn23)cc1 | 13.6% | –
COc1ccc(N2CCN(c3ncnc4c3[nH]c3ccccc34)CC2)cc1 | 5.9% | –
